The record followed here is PubChem BioAssay (Tox21).

Assay [1] concerns the target Acetylcholinesterase (Homo sapiens) (UniProt P22303). Briefly: Acetylcholinesterase (AChE) small molecule antagonists: enzyme-based qHTS assay (AID 1347397; calls by dose curve; also: nearly all actives have a fitted effect of over 55% in size; also: potency is read from the fitted curve at half-maximal effect). The following applies: Potency: AChE enzyme activity inhibition. In a few lines:
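Absorbance-based detection of thiocholine with DTNB served as the read-out. Recombinant human AChE was exposed to compound for 30 min at RT before a 10 min RT incubation with acetylthiocholine.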
(In general: In qHTS, concentration-response curves come from the screen itself.)

Assay [2] has the same target. Briefly: Acetylcholinesterase (AChE) small molecule antagonists: fluorescence cell-based qHTS assay (AID 1347398; calls by dose curve; also: nearly all actives have a fitted effect of over 50% in size; also: potency is read from the fitted curve at half-maximal effect). The following applies: Potency: AChE activity. In a few lines:
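Fluorimetric cell-based assay: intact SH-SY5Y cells, 30 min compound preincubation at 37 C, acetylthiocholine substrate with thiol probe Thiolite Green, 40 min RT development, fluorescence 490/520 nm.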

The target is the same in assay [3]. The assay is described as follows: Acetylcholinesterase (AChE) small molecule antagonists: enzyme-based qHTS assay with human liver microsomes (AID 1347399; calls by dose curve; also: nearly all actives have a fitted effect of over 60% in size). The following applies: Potency: qHTS inhibition. In outline:
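Recombinant human AChE (50 mU/mL in the enzyme mix) and human liver microsomes (0.25 mg/mL final) were preincubated with compound and NADPH (0.25 mg/mL final) for 30 min at 37 C. Acetylthiocholine/DTNB was then added; thiocholine was read colorimetrically after 10 min at room temperature.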

In assay [4] the target is Cytochrome P450 2C19 (Homo sapiens) (UniProt P33261). The assay is described as follows: Cytochrome P450 Family 2 Subfamily C Member 19 (CYP2C19) small molecule antagonists: luciferase reporter qHTS assay (AID 1671197). Also: nearly all actives have a fitted effect of over 65% in size. Also: potency is read from the fitted curve at half-maximal effect. In a few lines:
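Inhibition of CYP2C19 was scored from loss of luminescence in a P450-Glo proluciferin substrate assay, NADPH-started and run 1 h at 37C, with ketoconazole as positive control.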
In general terms: Reporter assays use an easily measured gene product as a stand-in for the process of interest.

The target of assay [5] is Cytochrome P450 2C9 (Homo sapiens) (UniProt P11712). Briefly: Cytochrome P450 Family 2 Subfamily C Member 9 (CYP2C9) small molecule antagonists: luciferase reporter qHTS assay (AID 1671198). Also: nearly all actives have a fitted effect of over 50% in size. Also: potency is read from the fitted curve at half-maximal effect. In outline: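 Enzyme-substrate mix preincubated with compound 10 min at room temperature; reaction started with NADPH regeneration solution, 1 h 37C. Luminescent luciferin product read after 20 min detection reagent.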
Chain of Cytochrome P450 2C9 (Homo sapiens) (P11712 whole entry, looked up): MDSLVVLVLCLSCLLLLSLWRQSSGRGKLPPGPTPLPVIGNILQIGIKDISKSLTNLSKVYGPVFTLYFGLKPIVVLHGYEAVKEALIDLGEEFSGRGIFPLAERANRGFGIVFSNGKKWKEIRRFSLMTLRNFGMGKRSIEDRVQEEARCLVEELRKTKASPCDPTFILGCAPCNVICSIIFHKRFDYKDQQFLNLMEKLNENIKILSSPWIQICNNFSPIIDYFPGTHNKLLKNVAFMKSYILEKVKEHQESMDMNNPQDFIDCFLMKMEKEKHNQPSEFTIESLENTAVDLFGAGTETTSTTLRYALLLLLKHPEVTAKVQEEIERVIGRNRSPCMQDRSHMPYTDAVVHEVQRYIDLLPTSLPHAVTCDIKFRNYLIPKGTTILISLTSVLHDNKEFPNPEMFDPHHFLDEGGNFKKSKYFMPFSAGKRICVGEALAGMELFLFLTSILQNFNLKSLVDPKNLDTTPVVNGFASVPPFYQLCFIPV

Assay [6] addresses Voltage-gated inwardly rectifying potassium channel KCNH2 (Homo sapiens) (UniProt Q12809). The assay is described as follows: Human Ether-a-go-go-Related Gene (hERG) channel small molecule antagonists: fluorescence cell-based qHTS assay (AID 1671200). Also: nearly all actives have a fitted effect of over 50% in size. Also: potency is read from the fitted curve at half-maximal effect. In outline:
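U2OS cells expressing the channel were plated at 1000 cells/well, incubated overnight at 37 C, then loaded with FluxOR II thallium-sensitive dye for 1 h at room temperature in the dark, with a further 10 min at room temperature before stimulation.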
On the technique in general: Block of hERG is tested as a sign of cardiac risk.

The target of assay [7] is Cytochrome P450 3A4 (Homo sapiens) (UniProt P08684). The assay is described as follows: Cytochrome P450 Family 3 Subfamily A Member 4 (CYP3A4) small molecule antagonists: luciferase reporter qHTS assay (AID 1671201). Also: nearly all actives have a fitted effect of over 50% in size. Also: potency is read from the fitted curve at half-maximal effect. In a few lines: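 P450-Glo CYP3A4 system with proluciferin substrate; compounds preincubated 10 min RT with enzyme-substrate mix, then NADPH regeneration added for 1 h RT. Detection reagent 20 min, luminescence read as relative luminescence units.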
Chain of Cytochrome P450 3A4 (Homo sapiens) (P08684 whole entry, looked up): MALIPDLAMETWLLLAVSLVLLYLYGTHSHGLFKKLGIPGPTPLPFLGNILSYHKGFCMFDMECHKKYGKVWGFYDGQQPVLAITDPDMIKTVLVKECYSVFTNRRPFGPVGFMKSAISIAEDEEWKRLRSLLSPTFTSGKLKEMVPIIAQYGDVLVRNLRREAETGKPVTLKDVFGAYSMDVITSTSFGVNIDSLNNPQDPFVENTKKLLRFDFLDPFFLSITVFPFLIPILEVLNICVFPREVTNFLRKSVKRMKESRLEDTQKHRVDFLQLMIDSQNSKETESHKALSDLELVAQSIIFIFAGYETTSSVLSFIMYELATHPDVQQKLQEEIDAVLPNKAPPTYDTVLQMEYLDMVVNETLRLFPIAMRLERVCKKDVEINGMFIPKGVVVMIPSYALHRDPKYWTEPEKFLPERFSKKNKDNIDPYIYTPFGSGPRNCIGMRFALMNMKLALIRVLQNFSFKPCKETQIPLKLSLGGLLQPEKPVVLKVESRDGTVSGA

Assay [8] has as its target Cytochrome P450 1A2 (Homo sapiens) (UniProt P05177). The assay is described as follows: Cytochrome P450 Family 1 Subfamily A Member 2 (CYP1A2) small molecule antagonists: luciferase reporter qHTS assay (AID 1671199). Also: nearly all actives have a fitted effect of over 50% in size. Also: potency is read from the fitted curve at half-maximal effect. In a few lines: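 Enzymatic CYP1A2 assay, human, luminescent: 10 min compound–enzyme–substrate preincubation, 1 h NADPH-dependent turnover, 20 min detection step, room temperature throughout. Reduced light indicates lower CYP1A2 activity.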

Assay [9] addresses Cytochrome P450 2D6 (Homo sapiens) (UniProt P10635). Briefly: Cytochrome P450 Family 2 Subfamily D Member 6 (CYP2D6) small molecule antagonists: luciferase reporter qHTS assay (AID 1671196). In outline:
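Each well received CYP2D6 with its proluciferin substrate and chemical, sat 10 min, then got NADPH regeneration solution for 1 h at room temperature. Luminescence in RLU served as the activity measure.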

“And” between values parts separate entries of the source, which are not always exact repeats. Equal entries are not always repeated. Inconclusive results are not listed. The source made the active and inactive calls. Unless noted, calls follow the shape of the dose curve; as a rule, active = well fitted curve in the direction sought with a large enough effect in the repeat runs; inconclusive = weak or mixed curves; inactive = no such curve, though single readings can be large; an effect the other way counts as inactive or inconclusive.

Chain of Cytochrome P450 1A2 (Homo sapiens) (P05177 whole entry, looked up): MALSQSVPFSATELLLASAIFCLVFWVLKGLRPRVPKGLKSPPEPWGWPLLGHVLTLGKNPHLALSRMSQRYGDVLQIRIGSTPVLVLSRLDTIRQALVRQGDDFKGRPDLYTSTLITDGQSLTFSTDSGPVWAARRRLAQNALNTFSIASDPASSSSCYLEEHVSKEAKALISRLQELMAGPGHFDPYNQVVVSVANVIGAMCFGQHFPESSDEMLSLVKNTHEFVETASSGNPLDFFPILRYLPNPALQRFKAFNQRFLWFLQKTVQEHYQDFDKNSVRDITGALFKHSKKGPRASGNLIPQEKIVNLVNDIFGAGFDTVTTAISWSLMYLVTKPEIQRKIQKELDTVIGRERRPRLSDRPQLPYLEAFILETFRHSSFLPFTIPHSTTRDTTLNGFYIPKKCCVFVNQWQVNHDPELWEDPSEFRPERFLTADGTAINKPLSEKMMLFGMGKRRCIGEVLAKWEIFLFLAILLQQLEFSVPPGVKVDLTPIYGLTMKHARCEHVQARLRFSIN
Chain of Acetylcholinesterase (Homo sapiens) (P22303 whole entry, looked up): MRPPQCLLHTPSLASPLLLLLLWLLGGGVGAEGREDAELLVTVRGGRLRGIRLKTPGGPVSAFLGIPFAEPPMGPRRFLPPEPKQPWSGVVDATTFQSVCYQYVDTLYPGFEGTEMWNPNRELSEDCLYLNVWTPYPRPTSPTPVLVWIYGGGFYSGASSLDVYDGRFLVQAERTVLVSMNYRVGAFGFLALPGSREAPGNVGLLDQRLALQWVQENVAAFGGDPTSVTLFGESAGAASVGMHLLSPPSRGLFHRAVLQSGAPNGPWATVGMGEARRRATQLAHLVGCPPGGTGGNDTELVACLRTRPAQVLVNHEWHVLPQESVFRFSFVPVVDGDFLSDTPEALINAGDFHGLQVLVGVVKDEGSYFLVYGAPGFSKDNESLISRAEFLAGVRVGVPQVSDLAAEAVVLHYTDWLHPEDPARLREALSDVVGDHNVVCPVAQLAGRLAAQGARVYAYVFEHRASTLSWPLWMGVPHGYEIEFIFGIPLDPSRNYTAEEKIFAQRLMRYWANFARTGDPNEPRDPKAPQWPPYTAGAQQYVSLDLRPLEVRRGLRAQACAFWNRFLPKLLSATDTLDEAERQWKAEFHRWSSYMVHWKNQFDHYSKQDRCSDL
Chain of Cytochrome P450 2D6 (Homo sapiens) (P10635 whole entry, looked up): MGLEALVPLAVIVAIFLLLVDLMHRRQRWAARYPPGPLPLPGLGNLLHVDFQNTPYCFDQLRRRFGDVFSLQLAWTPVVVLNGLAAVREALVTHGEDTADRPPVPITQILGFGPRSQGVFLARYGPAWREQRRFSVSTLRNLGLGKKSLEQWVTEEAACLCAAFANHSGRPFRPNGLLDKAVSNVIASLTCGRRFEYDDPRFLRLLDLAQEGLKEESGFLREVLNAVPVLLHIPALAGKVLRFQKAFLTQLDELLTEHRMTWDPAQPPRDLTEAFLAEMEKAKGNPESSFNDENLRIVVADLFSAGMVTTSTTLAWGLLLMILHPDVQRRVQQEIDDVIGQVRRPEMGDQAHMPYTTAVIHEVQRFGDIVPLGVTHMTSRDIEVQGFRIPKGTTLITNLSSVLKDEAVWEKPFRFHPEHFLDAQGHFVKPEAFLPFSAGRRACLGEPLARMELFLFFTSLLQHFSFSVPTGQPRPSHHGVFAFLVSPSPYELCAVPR
Chain of Cytochrome P450 2C19 (Homo sapiens) (P33261 whole entry, looked up): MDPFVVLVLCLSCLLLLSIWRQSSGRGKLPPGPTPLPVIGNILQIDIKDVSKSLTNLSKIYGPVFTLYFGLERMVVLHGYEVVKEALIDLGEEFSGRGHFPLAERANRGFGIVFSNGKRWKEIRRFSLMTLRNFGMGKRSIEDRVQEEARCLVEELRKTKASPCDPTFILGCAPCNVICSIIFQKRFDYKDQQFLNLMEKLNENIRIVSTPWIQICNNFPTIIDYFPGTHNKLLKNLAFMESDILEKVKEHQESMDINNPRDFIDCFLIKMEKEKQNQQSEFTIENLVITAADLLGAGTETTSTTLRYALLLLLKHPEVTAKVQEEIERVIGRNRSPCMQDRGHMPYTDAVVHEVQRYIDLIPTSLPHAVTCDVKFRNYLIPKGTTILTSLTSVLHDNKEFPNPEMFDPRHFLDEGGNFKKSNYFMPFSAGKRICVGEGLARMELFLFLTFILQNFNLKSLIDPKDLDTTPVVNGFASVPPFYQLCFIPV
Chain of Voltage-gated inwardly rectifying potassium channel KCNH2 (Homo sapiens) (Q12809 whole entry, looked up): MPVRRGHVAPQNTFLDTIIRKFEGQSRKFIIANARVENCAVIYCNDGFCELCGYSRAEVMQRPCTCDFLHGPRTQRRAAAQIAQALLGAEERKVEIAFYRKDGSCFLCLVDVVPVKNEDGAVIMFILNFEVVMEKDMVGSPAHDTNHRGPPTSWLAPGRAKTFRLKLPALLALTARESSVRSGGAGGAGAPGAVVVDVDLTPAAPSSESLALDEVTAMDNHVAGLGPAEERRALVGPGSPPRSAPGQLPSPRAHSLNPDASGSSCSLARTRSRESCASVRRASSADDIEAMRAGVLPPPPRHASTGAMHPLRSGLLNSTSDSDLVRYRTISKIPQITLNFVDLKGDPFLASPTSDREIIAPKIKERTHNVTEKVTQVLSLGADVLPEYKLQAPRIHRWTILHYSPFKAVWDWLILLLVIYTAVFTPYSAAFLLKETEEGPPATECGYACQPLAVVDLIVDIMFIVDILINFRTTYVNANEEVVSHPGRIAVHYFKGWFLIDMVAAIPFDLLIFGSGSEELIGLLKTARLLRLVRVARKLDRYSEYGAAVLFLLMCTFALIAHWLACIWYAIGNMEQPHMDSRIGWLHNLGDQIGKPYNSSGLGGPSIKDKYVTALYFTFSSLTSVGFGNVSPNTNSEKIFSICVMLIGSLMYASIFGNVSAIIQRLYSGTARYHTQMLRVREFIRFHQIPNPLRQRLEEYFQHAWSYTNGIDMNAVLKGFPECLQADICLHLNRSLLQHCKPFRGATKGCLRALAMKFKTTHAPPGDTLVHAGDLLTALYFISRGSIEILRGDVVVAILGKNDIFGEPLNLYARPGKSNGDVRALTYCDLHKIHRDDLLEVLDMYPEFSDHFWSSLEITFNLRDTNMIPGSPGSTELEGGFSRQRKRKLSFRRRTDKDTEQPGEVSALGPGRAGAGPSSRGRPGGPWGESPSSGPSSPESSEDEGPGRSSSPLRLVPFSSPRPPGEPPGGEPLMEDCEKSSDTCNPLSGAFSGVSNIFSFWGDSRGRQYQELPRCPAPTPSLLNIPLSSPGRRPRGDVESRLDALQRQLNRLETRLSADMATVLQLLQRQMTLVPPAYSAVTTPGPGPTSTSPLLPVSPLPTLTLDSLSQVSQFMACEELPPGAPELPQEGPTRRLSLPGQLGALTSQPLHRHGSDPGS

Regarding `O=C1C=CC(=O)c2ccccc21`, the Potency result in assay [1], in assay [2] and in [3] was “inactive” in each case. Besides, the Potency in [4] was 14.2 µM (active); in assay [5], 11.2 µM (active); in assay [6], 21.9 µM (active); in assay [7] it was 15.9 µM (active).
For the molecule `Clc1ccc(-c2ccc(Cl)c(Cl)c2Cl)c(Cl)c1Cl`, the Potency result in assay [1], in assay [2], in assay [3] and in assay [7] was “inactive” throughout. For the same molecule, the Potency in [4] is 1.91 µM (active); in assay [5], 17 µM (active); in assay [8], 33.9 µM (active).
Turning to `c1ccc(Nc2ccc3ccccc3c2)cc1`, the Potency result in assay [1], in assay [2] and in assay [3] was “inactive” in each case. Also, the Potency in assay [4] is 7.06 µM (active) and 5.64 µM (active); in assay [5], 35.4 µM (active) and 31.7 µM (active); in [8], 3.54 µM (active) and 3.56 µM (active); in [7] it was 22.3 µM (active) and 35.6 µM (active).
Regarding `CCCCOCN(C(=O)CCl)c1c(CC)cccc1CC`, the Potency entry in assay [1], in assay [2], in assay [3] and in assay [6] was “inactive” each time. The results for the Potency in [4], in assay [5] and in assay [7] were 0.894 µM (active), 3.99 µM (active) and 7.1 µM (active), respectively.
Turning to `CC1CCC(C(C)C)C(OC(=O)c2ccccc2N)C1` (stereo unspecified), the Potency entry in assay [1], in assay [2] and in assay [3] was “inactive” each time. Further, the Potency in [4] is 1.11 µM (active); in assay [5], 2.48 µM (active); in assay [6], 43 µM (active).
On to `c1ccc2c(c1)[nH]c1cnccc12`, for which the Potency entry in [1], in [3] and in assay [6] was “inactive” each time. Further, the Potency in assay [9] is 7.11 µM (active); in [4], 31.8 µM (active); in assay [5], 31.8 µM (active); in assay [8] it was 7.98 µM (active); in assay [7], 31.8 µM (active).
Turning to `CCc1cc(C)cc(CC)c1-c1c(OC(=O)C(C)(C)C)n2n(c1=O)CCOCC2`, the Potency result in assay [1], in assay [2], in [3], in assay [5] and in assay [6] was “inactive” throughout. The Potency in [7] was 8.94 µM (active).
On to `N#C/C=C/c1ccccc1`, for which the Potency entry in [1], in assay [2], in assay [3], in assay [4], in [6] and in [7] was “inactive” each time.
For `ClC(Cl)=C(Cl)Cl`, the Potency entry in assay [1], in assay [2], in assay [3], in assay [4], in [5] and in assay [7] was “inactive” in each case.
Regarding `Oc1cccc(-c2ccccc2)c1`, the Potency result in assay [1], in assay [2], in assay [3] and in assay [6] was “inactive” in each case. The Potency in assay [4] is 35.6 µM (active); in assay [8] it was 17.8 µM (active).
Consider `COP(N)(=S)OC`, for which the Potency result in [1], in assay [2], in assay [3], in [8], in assay [6] and in assay [7] was “inactive” throughout.
As to `Clc1ccc(Oc2ccccc2)cc1`, the Potency entry in assay [1], in assay [2], in assay [3], in [5] and in assay [7] was “inactive” throughout.
With `O=C(CCCN1CCC2(CC1)C(=O)NCN2c1ccccc1)c1ccc(F)cc1`, the Potency result in assay [1], in assay [3], in [4], in [5], in assay [8] and in assay [7] was “inactive” each time. In addition, the Potency in assay [9] is 0.977 µM (active).
As for `CC(C)(O)c1cnn2c(-c3ccc(F)c(-c4c(F)cccc4C#N)c3)cnc2n1`, the Potency result in assay [1], in assay [3] and in assay [6] was “inactive” throughout. For the same molecule, the Potency is 28.3 µM (active) in [2], 8.94 µM (active) in assay [4], 1.26 µM (active) in assay [5] and 35.6 µM (active) in assay [7].
With `Oc1ccc(C(c2ccc(O)cc2)(C(F)(F)F)C(F)(F)F)cc1`, the Potency result in assay [1], in assay [2], in [3] and in assay [8] was “inactive” each time. Moreover, the Potency in assay [4] was 5 µM (active) and 2.83 µM (active); in assay [6], 43.4 µM (active); in [7] it was 35.4 µM (active) and 35.6 µM (active).
Take `[CH3][Hg][Cl]`: the Potency entry in assay [1], in [2], in assay [3] and in assay [8] was “inactive” throughout. In addition, the Potency in assay [6] was 24.5 µM (active); in assay [7], 39.8 µM (active).
As for `O=[N+]([O-])c1cc(C(F)(F)F)c(Cl)c([N+](=O)[O-])c1Cl`, the Potency result in [1], in assay [2] and in [3] was “inactive” in each case. Besides, the Potency was 11.2 µM (active) in assay [8], 27.5 µM (active) in assay [6] and 56.4 µM (active) in assay [7].
As to `CCOC(=O)CC(=O)CCl`, the Potency entry in assay [1], in assay [2], in [3], in assay [4], in assay [5] and in assay [7] was “inactive” each time.
With `CC(C)(C)c1cc([N+](=O)[O-])cc(C(C)(C)C)c1O`, the Potency entry in assay [1], in assay [2] and in assay [3] was “inactive” throughout. Further, the Potency in assay [4] and in assay [8] was 31.7 µM (active) throughout.
With `ClC1=C(Cl)[C@]2(Cl)[C@@H]3[C@@H]4C[C@@H]([C@H]5O[C@@H]45)[C@@H]3[C@@]1(Cl)C2(Cl)Cl`, the Potency result in assay [1] and in [3] was “inactive” in each case. The Potency in [9] was 25.2 µM (active); in assay [4], 3.17 µM (active).
In the case of `O=C(Cl)c1ccc(Cl)cc1`, the Potency result in assay [1], in [2], in assay [3], in assay [8] and in assay [6] was “inactive” each time.
As for `Cn1cc(C2=C(c3cn(C4CCN(Cc5ccccn5)CC4)c4ccccc34)C(=O)NC2=O)c2ccccc21`, the Potency entry in assay [1], in assay [2], in assay [3], in assay [8] and in assay [7] was “inactive” each time. For the same molecule, the Potency in assay [5] was 3.09 µM (active).
As for `Nc1c(Oc2ccccc2)cc(O)c2c1C(=O)c1ccccc1C2=O`, the Potency result in assay [1], in assay [2], in assay [3], in assay [6] and in assay [7] was “inactive” throughout.
As to `CCOP(=S)(OCC)SCCS(=O)(=O)CC`, the Potency is 71 µM (active) in assay [1]; 35.6 µM (active) in assay [2]; 2.24 µM (active) in assay [9]; 0.1 µM (active) in assay [4]; 0.894 µM (active) in assay [5]; 35.6 µM (active) in assay [8]. In assay [6], the Potency entry is “inactive”.
Consider `CCCCCCCCCCCCCCCCCCn1cc[n+](C)c1`, for which the Potency in [1] was 28.1 µM (active); in assay [9], 0.888 µM (active); in assay [4] it was 79.2 µM (active); in [5], 50 µM (active); in [8], 56.1 µM (active); in [6], 6.88 µM (active). Also, in [7], the Potency is 31.5 µM (active). In assay [3], the Potency entry is “inactive”.
